# Measured values published in PubChem BioAssay (NCI).
# Compounds without any hit were thinned out: in the full panel of roughly 83,000, 20% have a hit.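 Note: values are percent growth. 100 is the growth of untreated cells, values between 100 and 0 indicate rising inhibition; between -100 and 0 indicates cell death.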 A number with no mark means an inactive call. Active and inactive are the calls of the source. How the source made its calls: active means growth percent below 10; inactive means the rest.
# What was measured:
# Test in all cases: NCI-60 one-dose screen, 48 h (100 = growth as untreated, 0 = no growth, -100 = all killed)
# Conditions in all cases: 10 µM unless noted
# DU-145 prostate = test system: DU-145 prostate
# K-562 leukemia = test system: K-562 leukemia
# MALME-3M melanoma = test system: MALME-3M melanoma
# MDA-MB-231 breast = test system: MDA-MB-231 breast
# RXF 393 renal = test system: RXF 393 renal
# SF-268 CNS = test system: SF-268 CNS
# SF-295 CNS = test system: SF-295 CNS
# SF-539 CNS = test system: SF-539 CNS
# UACC-257 melanoma = test system: UACC-257 melanoma
# M14 melanoma = test system: M14 melanoma
SMILES,growth (DU-145 prostate),growth (K-562 leukemia),growth (MALME-3M melanoma),growth (MDA-MB-231 breast),growth (RXF 393 renal),growth (SF-268 CNS),growth (SF-295 CNS),growth (SF-539 CNS),growth (UACC-257 melanoma),growth (M14 melanoma)
O=C1NC(=O)C(CC(=O)n2c(-c3ccccc3)nc3ccccc32)C(=O)N1,108%,106%,116%,98.9%,101%,99%,97.3%,95.1%,112%,108%
CCCCNP1(NCCCC)=NP(NCCCC)(NCCCC)=NP(NCCCC)(NCCCC)=NP(NCCCC)(NCCCC)=N1,16.5%,-26.4% (active),-18.1% (active),-20.9% (active),16.5%,25.8%,-25% (active),34%,-22.5% (active),11.8%
COc1cc(/C=C2\CN(C(=O)CCN3CCC(=NO)CC3)C/C(=C\c3cc(OC)c(OC)c(OC)c3)C2=O)cc(OC)c1OC,-94% (active),6.55% (active),-50.4% (active),-73.5% (active),-85.1% (active),-73% (active),-75.4% (active),-60.5% (active),-16.9% (active),-46.6% (active)
COc1ccc(-c2nn(-c3ccccc3)cc2/C=C2\SC(=O)NC2=O)cc1,109%,86.7%,112%,84.4%,114%,96.9%,92%,96.8%,110%,102%
COc1cc(C#N)cc(OC)c1OCCN(CCOc1c(OC)cc(C#N)cc1OC)S(=O)(=O)c1ccc(C)cc1,115%,94%,108%,112%,70.9%,107%,94.2%,105%,97.7%,99.7%
O=C1OC2C(I)C3CC2C1C3c1ccccc1 (stereo not given),107%,104%,136%,96.8%,113%,106%,172%,94.1%,121%,101%
COc1ccc(-c2cn3c(ccc4ccccc43)n2)cc1,104%,94.7%,106%,83.3%,121%,101%,89.9%,90.5%,118%,112%
CCOC(=O)Cc1cnn(C)c1NC(=O)c1ccc(Cl)cc1NC(C)=O,110%,103%,105%,112%,115%,98.7%,101%,101%,105%,101%
Cc1ccc2c(c1)n([O-])c1cc(Cl)ccc1[n+]2=O,101%,78.8%,97.8%,80.9%,107%,108%,109%,107%,97.1%,99%
COc1cc2c(=O)n(CC3CCCCC3)c3c4cc[nH]c4ncc3c2cc1OC,50.3%,5.36% (active),65.9%,25.5%,-4.27% (active),28.8%,42.9%,-7.56% (active),84.9%,49.2%
CC1=CC(=O)CC(C)(C)[C@@]1(O)/C=C/[C@@H](C)O,108%,115%,102%,93.3%,93.3%,98.1%,91.5%,102%,89.1%,102%
C=CC[N+]1(CCO)CCN=C1CCCCCCCCCCCCC (stereo not given),-90.4% (active),-53.9% (active),-61.9% (active),-70.1% (active),-55.3% (active),-60.6% (active),47.5%,-96.6% (active),-80.3% (active),-86.2% (active)
CCOC(=O)c1cnc2ccc(OC)cc2c1Nc1cccc(S(=O)(=O)NC)c1,102%,92.8%,105%,100%,-4.54% (active),86.2%,54.7%,50.1%,112%,115%
CSc1nc(NCCO)c(C#N)c(-c2cccc(N)c2)n1,106%,94.4%,101%,86.4%,113%,96.2%,96.9%,91.7%,100%,100%
COc1cccc(-c2nc3sccn3c2-c2ccnc(NCCCNS(=O)(=O)c3ccc(Cl)cc3)c2)c1,51.3%,29.4%,74.1%,59.5%,65.3%,44.2%,42.7%,66.7%,59.4%,41.1%
CC(C)C1=C[C@@]23CC[C@@H]4[C@](C)(CCC[C@@]4(C)C(=O)OCC#CCN4CCCC4)[C@H]2C[C@@H]1[C@H]1C(=O)OC(=O)[C@H]13,89.2%,68.5%,89.6%,98.3%,110%,93.1%,97.3%,92.1%,96.5%,96.6%
CCOC(=O)c1c2ncccc2n2c(=O)n(-c3ccc(Cl)cc3)nnc12,112%,77.7%,95.7%,91.2%,104%,72.3%,9.85% (active),47.8%,102%,81.1%
COc1ccc(-n2cc(-c3ccccc3)c3c(SCC(=O)N/N=C/c4ccc([N+](=O)[O-])cc4)ncnc32)cc1,114%,110%,110%,102%,113%,98.5%,105%,97.9%,107%,108%
COc1ccc(C/C(C)=C(\c2ccc(Cl)cc2)c2ccc(OCCN3CCCCCC3)cc2)cc1,106%,20.7%,104%,99.9%,93.1%,88.4%,100%,90.8%,94.7%,90.2%
CC(=O)O[C@H]1CC[C@]2(C)[C@H]3CC[C@@H]4[C@H]5[C@H](C(C)C)CC[C@]5(C(=O)OCC(CO)(CO)N=C(N)N)CC[C@@]4(C)[C@]3(C)CC[C@H]2C1(C)C,37.4%,-26.7% (active),17%,42.1%,40.6%,77.6%,100%,86.4%,90.2%,73.4%
Brc1cccc(-c2cc(-c3ccc4c(c3)OCCO4)[nH]n2)c1,21% [25 µM],14.7% [25 µM],49.1% [25 µM],33.4% [25 µM],-18.6% [25 µM] (active),50.5% [25 µM],0.112% [25 µM] (active),-14.1% [25 µM] (active),62.4% [25 µM],20.9% [25 µM]
O=C(/C=C\c1ccc2ccccc2n1)c1cc(Cl)ccc1O,93.3%,79.4%,80.5%,78.3%,84.2%,71.6%,69.9%,87.2%,84.9%,84.6%
CN1CCN(Cc2ccc(NC(=O)c3cncc(C#Cc4c(N)ncc5ccc(C#N)cc45)c3)cc2C(F)(F)F)CC1,-60.2% (active),-39.3% (active),-81.9% (active),-82% (active),-76.6% (active),-43.3% (active),85.9%,39.7%,68.7%,-45.5% (active)
C=C1CC2(OC1=O)C(=O)Nc1ccccc12 (stereo not given),43%,21.8%,12.4%,65.6%,-13.3% (active),98%,96%,47.3%,71.9%,59.1%
C(=N\Nc1ccccn1)/c1ccccn1,9.51% (active),19.3%,-2.58% (active),47.6%,17%,-0.109% (active),21.7%,7.48% (active),-18.9% (active),-35.8% (active)
O=C(/C=C/c1ccc(Cl)cc1)c1ccc(O)c(CN2CCN(c3cc4c(cc3F)c(=O)c(C(=O)O)cn4C3CC3)CC2)c1,63.5%,50.7%,59.8%,77.2%,45.4%,42%,45%,53.5%,90.2%,52.6%
O=[N+]([O-])c1cccc(-c2nc3sccn3c2-c2ccnc(NCCCNS(=O)(=O)c3cccc(F)c3)n2)c1,9.77% (active),4.26% (active),-10.6% (active),47.6%,52%,11.8%,5.83% (active),34.8%,-15.2% (active),-1.16% (active)
